“And” between values parts separate entries of the source, which are not always exact repeats. Equal entries are not always repeated. Records with an inconclusive call do not appear. The source made the active and inactive calls.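 The calls were made as follows, unless noted: active = compounds whose cell count with miR-34 switched on is under 0.7 times the count with it off; inactive = the rest.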
Columns and labels:
[1] = viability loss with induced miR-34 in A549 – imaging, A549 dox-inducible miR-34, nuclei and caspase counts, primary screen (AID 1347080); conditions: A549 miR-34 inducible, Hoechst nuclei count, 48 h
[2] = MELAS cybrid and Rieske KO viability enhancers – cell-based, MELAS cybrids, Rieske KO mouse fibroblasts, CellTiter-Glo, primary screen (AID 1508586;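 active = mean z-score across replicates of 1.96 or higher in either the MELAS or the Rieske mutant cell line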;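 also: z relative to plate mean and SD of compound and empty wells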); conditions: low glucose
[3] = galactose survival enhancers in mitochondrial complex I cybrids – cell-based, galactose medium, ATP luminescence, primary screen (AID 1645843;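 active = z-score of at least 1.8 in each of two replicates, scored against plate mean and spread of sample wells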;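 also: positive z means more ATP and so rescue of galactose-driven cybrid death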); conditions: complex I mutant cybrid cells, 72 h, stronger effect = higher value
[4] = P. berghei load reduction in hepatocytes – cell-based, HepG2, luciferase luminescence, HepG2 viability, primary screen (AID 624349; in the data active = parasite load remaining mostly below about 12%, no sharp cut-off; inactive = mostly above about 10%;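 also: 100% = mean of DMSO negative control wells on the same plate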); conditions: P. berghei liver stage in HepG2, luciferase luminescence, concentration not given here; parasite load remaining: stronger effect = lower value; viability: measured here: HepG2 viability without parasites
[5] = target: NAD(+) hydrolase SARM1 (Homo sapiens) (UniProt Q6SZW1); assay: blocking NAD cleavage by SARM1 SAM-TIR – cell lysate, NAD-Glo luminescence (AID 1508614;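 active = compound whose remaining NAD level is above about 45 nM, limit read from the data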;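 also: higher remaining NAD means stronger inhibition of SARM1 NADase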); conditions: SAM-TIR HEK293T lysate NADase, at 1 µM, stronger effect = higher value
Chain of NAD(+) hydrolase SARM1 (Homo sapiens) (Q6SZW1 whole entry, looked up, the tested form may be a part): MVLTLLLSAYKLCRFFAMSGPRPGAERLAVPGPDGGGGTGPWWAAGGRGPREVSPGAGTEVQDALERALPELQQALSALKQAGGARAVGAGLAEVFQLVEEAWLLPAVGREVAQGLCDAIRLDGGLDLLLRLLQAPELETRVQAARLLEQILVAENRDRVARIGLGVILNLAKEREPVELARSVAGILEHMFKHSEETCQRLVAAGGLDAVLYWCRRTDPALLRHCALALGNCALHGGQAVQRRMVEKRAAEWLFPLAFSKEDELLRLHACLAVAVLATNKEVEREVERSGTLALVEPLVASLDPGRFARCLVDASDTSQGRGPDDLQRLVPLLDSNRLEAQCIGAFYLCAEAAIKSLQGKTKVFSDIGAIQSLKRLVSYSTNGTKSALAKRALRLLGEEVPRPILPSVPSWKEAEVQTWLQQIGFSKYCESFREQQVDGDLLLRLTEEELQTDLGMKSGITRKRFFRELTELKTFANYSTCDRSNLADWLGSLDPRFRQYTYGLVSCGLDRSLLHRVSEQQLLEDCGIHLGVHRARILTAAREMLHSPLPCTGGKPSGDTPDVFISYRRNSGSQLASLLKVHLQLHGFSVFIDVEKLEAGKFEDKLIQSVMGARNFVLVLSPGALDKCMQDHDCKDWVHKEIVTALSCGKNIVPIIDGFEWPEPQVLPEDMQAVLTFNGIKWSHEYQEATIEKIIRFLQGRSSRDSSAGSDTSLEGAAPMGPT

[6] = target: Mitogen-activated protein kinase 7 (Homo sapiens) (UniProt Q13164); assay: Gal4-ERK5 driven luciferase induction – cell-based, HTS, primary screen (AID 1508626;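 active = luciferase signal above three times the same-plate solvent-only control wells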;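 also: luciferase driven by Gal4-ERK5 fusion binding five Gal4 sites before minimal TATA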); conditions: HeLa Gal4-ERK5 transactivation, 18 h, at 5 µM, stronger effect = higher value
Chain of Mitogen-activated protein kinase 7 (Homo sapiens) (Q13164 whole entry, looked up, the tested form may be a part): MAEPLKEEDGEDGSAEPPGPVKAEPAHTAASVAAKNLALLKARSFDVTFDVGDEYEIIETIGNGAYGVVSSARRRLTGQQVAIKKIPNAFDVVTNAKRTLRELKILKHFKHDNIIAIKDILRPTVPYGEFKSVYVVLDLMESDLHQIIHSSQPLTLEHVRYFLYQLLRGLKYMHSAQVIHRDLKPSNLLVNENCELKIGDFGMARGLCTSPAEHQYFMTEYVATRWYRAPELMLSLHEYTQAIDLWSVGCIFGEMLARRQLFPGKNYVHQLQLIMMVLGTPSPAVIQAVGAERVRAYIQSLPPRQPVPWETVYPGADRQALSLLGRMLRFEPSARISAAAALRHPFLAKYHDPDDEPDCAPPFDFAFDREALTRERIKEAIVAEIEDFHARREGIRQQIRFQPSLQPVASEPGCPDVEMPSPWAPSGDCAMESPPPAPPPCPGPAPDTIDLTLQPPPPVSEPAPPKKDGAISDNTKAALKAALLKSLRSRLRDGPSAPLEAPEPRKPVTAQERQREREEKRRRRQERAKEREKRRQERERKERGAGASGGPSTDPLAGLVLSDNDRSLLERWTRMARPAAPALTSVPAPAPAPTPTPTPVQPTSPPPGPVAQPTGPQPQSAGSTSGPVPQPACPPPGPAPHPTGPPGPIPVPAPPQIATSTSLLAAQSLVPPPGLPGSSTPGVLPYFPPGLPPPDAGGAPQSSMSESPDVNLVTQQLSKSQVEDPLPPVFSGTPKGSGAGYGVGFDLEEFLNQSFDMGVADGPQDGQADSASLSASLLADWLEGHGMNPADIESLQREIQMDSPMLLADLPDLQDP

[7] = compounds altering viability of human ES cells (AID 493140; call rule not given here;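 also: cells exposed to compounds for four days before counting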); conditions: human embryonic stem cell survival screen; stronger effect = higher value
[8] = target: ATP-dependent translocase ABCB1 (Homo sapiens) (UniProt P08183); assay: P-glycoprotein substrate transport blockade – cell-based (AID 377; in the data active = fluorescence slope change above about 50%); conditions: MDR1-expressing cells, fluorescent substrate accumulation slope; stronger effect = higher value; concentration not given here
Chain of ATP-dependent translocase ABCB1 (Homo sapiens) (P08183 whole entry, looked up): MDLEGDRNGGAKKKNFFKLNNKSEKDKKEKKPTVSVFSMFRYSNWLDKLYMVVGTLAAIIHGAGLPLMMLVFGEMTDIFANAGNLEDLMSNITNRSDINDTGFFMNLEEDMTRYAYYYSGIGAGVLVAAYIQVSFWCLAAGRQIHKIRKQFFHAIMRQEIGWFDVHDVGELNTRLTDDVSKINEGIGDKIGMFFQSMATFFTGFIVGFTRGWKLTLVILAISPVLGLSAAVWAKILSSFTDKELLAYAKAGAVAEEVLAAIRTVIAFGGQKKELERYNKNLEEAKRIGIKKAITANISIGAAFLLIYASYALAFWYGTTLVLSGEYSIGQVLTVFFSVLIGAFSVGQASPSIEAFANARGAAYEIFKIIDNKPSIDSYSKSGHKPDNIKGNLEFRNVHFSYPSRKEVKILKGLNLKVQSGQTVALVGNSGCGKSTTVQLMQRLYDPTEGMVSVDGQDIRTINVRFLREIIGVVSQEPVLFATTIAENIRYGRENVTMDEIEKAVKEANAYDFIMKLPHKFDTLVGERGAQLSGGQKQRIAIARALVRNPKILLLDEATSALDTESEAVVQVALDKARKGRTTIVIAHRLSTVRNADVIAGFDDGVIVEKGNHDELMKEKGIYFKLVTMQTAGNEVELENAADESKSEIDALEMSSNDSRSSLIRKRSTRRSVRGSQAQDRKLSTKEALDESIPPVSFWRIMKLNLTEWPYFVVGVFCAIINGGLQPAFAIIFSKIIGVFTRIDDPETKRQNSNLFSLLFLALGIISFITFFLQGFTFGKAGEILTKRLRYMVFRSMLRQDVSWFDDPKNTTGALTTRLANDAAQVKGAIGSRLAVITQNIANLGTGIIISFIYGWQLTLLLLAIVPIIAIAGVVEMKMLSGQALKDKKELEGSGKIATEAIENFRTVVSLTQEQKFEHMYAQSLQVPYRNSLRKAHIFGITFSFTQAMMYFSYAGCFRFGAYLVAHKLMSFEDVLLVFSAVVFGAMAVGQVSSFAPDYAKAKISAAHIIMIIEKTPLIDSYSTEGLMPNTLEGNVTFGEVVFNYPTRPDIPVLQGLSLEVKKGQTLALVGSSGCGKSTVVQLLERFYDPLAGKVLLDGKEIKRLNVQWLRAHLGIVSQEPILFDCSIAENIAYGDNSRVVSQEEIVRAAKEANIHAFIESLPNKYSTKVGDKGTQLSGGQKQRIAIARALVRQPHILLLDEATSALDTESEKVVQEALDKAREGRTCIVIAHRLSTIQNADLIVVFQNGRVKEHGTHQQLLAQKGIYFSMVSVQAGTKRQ

[9] = measured here: relative caspase fold change +Dox/-Dox
[10] = measured here: total cells with miR-34 induction, stronger effect = lower value
[11] = measured here: total cells without miR-34 induction
[12] = MELAS cybrid survival, CellTiter-Glo 48 h, stronger effect = higher value
[13] = Rieske KO mouse fibroblast survival, CellTiter-Glo 72 h
[14] = stronger effect = lower value, cell number ratio, induced over uninduced

Structure (SMILES)	fold change ([1]; stronger effect = lower value)	fold change [1, 9]	cell count [1, 10]	cell count [1, 11]	z-score [2, 12]	z-score [2, 13]	z-score [3]	fold change [1, 14]	parasite load remaining [4]	viability [4] [%]	remaining NAD [5]	luciferase signal [6]	survival [7]	fluorescence slope change [8]
Cc1nc(-c2ccccn2)nc(NCCc2ccccc2)c1Cl	0.975 (inactive)	0.693	3090	3170	-0.0148	3.58	-2.29 (inactive)							
C=CC(C)(C)c1cc2cc3c(cc2oc1=O)OC(C(C)(C)O)C3 (stereo not given)		0.587	5210	6170	-1.27 (inactive)	0.752	-2.66 (inactive)	0.846 (inactive)						
COc1cccc2ncn(Cc3cn4ccccc4n3)c(=O)c12		1.17	9180	9730	-0.241 (inactive)	-0.636	-0.6 (inactive)	0.944 (inactive)						
O=C1C[C@@H]2OCC=C3CN4CC[C@]56c7ccccc7N1[C@H]5[C@H]2[C@H]3C[C@H]46	0.929 (inactive)	1.24	10000	10800	0.997 (inactive)	0.445	0.365 (inactive)		96.5% (inactive)	226	10 nM (inactive)	48 AU (inactive)		
CC=C(C)C(=O)NC(c1ccccc1)C(O)C(=O)OC1C[C@@]2(O)C(OC(=O)c3ccccc3)[C@@H]3[C@]4(OC(C)=O)COC4CC(O)[C@@]3(C)C(=O)C(OC(C)=O)C(=C1C)C2(C)C (stereo not given in full)		0.457	1460	1150	1.29 (inactive)	0.0967		1.27 (inactive)						
Oc1ccc(C2(c3ccc(O)cc3)CCCCC2)cc1	0.911 (inactive)	0.41	7610	8350	-0.617 (inactive)	-0.22	-1.9 (inactive)							
Clc1ccc(C(Cn2ccnc2)OCc2ccc(Sc3ccccc3)cc2)c(Cl)c1 (stereo not given)		0.891	6850	8050	-0.265 (inactive)	0.16		0.851 (inactive)						
C[C@H]1CN(C2CCC(C#N)(c3ccc(F)cc3)CC2)CC[C@@]1(C(=O)O)c1ccccc1 (stereo not given in full)	0.857 (inactive)	1.09	9640	11200	0.032 (inactive)	0.209	0.74 (inactive)		36.7% (inactive)	68				
C/C=C/N1CC[C@]23CCCC[C@H]2[C@H]1Cc1ccc(O)cc13	0.904 (inactive)	1.04	9380	10400	-1.07 (inactive)	-0.504	0.26 (inactive)		46.3% (inactive)	104				
CC(Cc1ccccc1)NCCC(c1ccccc1)c1ccccc1 (stereo not given)	1.36 (inactive)	0.226	3500	2580	-0.835 (inactive) and -1.25 (inactive)	-0.134 and -0.319	-2.66 (inactive)		54.7% (inactive)	77.6			2.25 (inactive)	
CC1CCCC=C[C@@H]2CC(O)C[C@H]2C(O)C=CC(=O)O1 (stereo not given in full)		1.21	2230	2050	4.01 (active)	-2.64		1.09 (inactive)						
CC(C)(c1ccccc1)c1ccc(O)cc1	0.897 (inactive)	0.637	8850	9870	0.409 (inactive)	-0.32	0.62 (inactive)							
CC1CNCCc2ccc(Cl)cc21 (stereo not given)	0.911 (inactive)	0.645	8250	9060	-0.213 (inactive)	-0.176								
CCc1cc2c(s1)-n1c(C)nnc1CN=C2c1ccccc1Cl	0.948 (inactive)	0.493	8260	8710	-0.248 (inactive)	-0.187								
Fc1cc(F)c2c(c1)[C@H]1C=CC[C@@H]1C(c1cccnc1)N2 (stereo not given in full)		0.287	1650	1710	1.16 (inactive)	0.671		0.966 (inactive)						
CC[C@@]1(O)C(=O)OCc2c1cc1n(c2=O)Cc2cc3c(O)cccc3nc2-1	0.938 (inactive) and 1.02 (inactive)	0.873 and 1	1030 and 1460	1100 and 1430	-1.16 (inactive)	-0.93	-2.13 (inactive)		25.4% (inactive)	34				
Cc1cc(C(=O)CN2CCCC2)c(C)n1-c1ccc(F)cc1	0.909 (inactive)	0.246	8040	8840	-0.384 (inactive)	0.483								
C[C@]12CC[C@@H]3[C@@H](CC[C@@]45O[C@@H]4C(O)=C(C#N)C[C@]35C)[C@@H]1CCC2O (stereo not given in full)	0.917 (inactive)	0.921	7740	8440	-0.378 (inactive)	0.316								
C[C@]12CC[C@H]3[C@@H](CC[C@]4(O)C[C@@H](O)CC[C@]34C=O)[C@@]1(O)CC[C@@H]2C1=CC(=O)OC1	1.08 (inactive)	0.794	773	713					0.385% (inactive)	54		16 AU (inactive)	1.42 (inactive)	11.2% (inactive)
